From PubChem BioAssay
Only a selection was taken, and hits are over-represented in it overall.
Chlamy TAG: inducers of TAG accumulation in Chlamydomonas, primary screen, qHTS, Chlamydomonas reinhardtii. 44,000 tested, 0.84% active. AID 1159537, 2015. Nile Red fluorescence, 72 h. calls only at 10 µM (by protocol); call rule not given here;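 also: hits raise Nile Red signal meaning more stored TAG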
Each line names hits and unclear results; the compound was inactive in the other large screens.

CC(C)NC(=O)C(=O)Nc1ccc(Br)cc1	none
Cc1ccc(S(=O)(=O)n2ccc(C)n2)cc1	none
COc1cc(NC(=O)C(Cl)Cl)c(OC)cc1Cl	Chlamy TAG active
Cc1noc(C)c1-c1ccc(Cl)c(Cl)c1	none
Cc1cc(Br)ccc1OCCCN1CCCC1	none
CN(C)CCN1C(=O)C(=O)C(=C(O)c2ccc(F)cc2)C1c1ccco1 (stereo not drawn)	none
O=Cc1cn(CC(=O)N2CCCC2)c2ccccc12	none
CN(CCC#N)C12CC3CC(CC(C3)C1)C2	Chlamy TAG active
O=[N+]([O-])c1ccc(CN2CCN(C3CCCCCC3)CC2)cc1	Chlamy TAG active
O=C(C1CCCCC1)N1CCN(c2ccccc2F)CC1	none
Cc1ccc(C(=O)Nc2ccccc2CO)cc1	none
CC(=O)c1c(C(C)=O)c(C)n(-c2ccc(Cl)c(N)c2)c1C	none
CN1CCN(CC#CC=C(c2ccccc2)c2ccccc2)CC1	Chlamy TAG active
C/C(=C\c1ccccc1)CN1CCOCC1	none
COc1ccc(CN2CCN(Cc3ccc([N+](=O)[O-])cc3)CC2)cc1OC	Chlamy TAG active
CCN1C(=O)c2ccc(C(=O)Nc3ccc([N+](=O)[O-])cc3Cl)cc2C1=O	none
Cc1c(N/C=C/C(=O)c2cccs2)c(=O)n(-c2ccccc2)n1C	Chlamy TAG active
COc1cc(CN2CCN(Cc3ccc([N+](=O)[O-])cc3)CC2)cc(OC)c1	Chlamy TAG active
CC(C)c1ccc(C(=O)Nc2ccccc2C(N)=O)cc1	none
CCOc1nc(NCCO)nc(N2CCN(c3ccc(OC)cc3)CC2)n1	none
CC(C)NC(=O)c1ccccc1NC(=O)c1ccccc1	none
CC(Cc1c[nH]c2ccccc12)NC(=O)c1ccco1 (stereo not drawn)	none
COc1ccc(N2CCN(C(=O)C3COc4ccccc4O3)CC2)cc1 (stereo not drawn)	none
O=C(Nc1ccccc1C(=O)Nc1ccccc1Cl)c1ccncc1	Chlamy TAG active
Cc1ccccc1C(=O)Nc1ccccc1C(=O)NCc1ccccc1	none
O=C(Nc1c(Cl)cccc1Cl)c1cccs1	none
CC(C)=CCC[C@H](C)CCN1CCN(C)CC1	Chlamy TAG active
O=C(Nc1ccccc1)Nc1ccccc1I	none
Cc1ccc(C)c(NC(=O)CSCc2ccccc2Cl)c1	none
O=C1C2C(C(=O)N1c1nccs1)C1C=CC2C12CC2 (stereo not drawn)	none
Cc1ccc(C(=O)NC(C)C2CC3CCC2C3)s1 (stereo not drawn)	Chlamy TAG active
Cc1ccc(C)c(N2CCN(C(=O)C3CCC3)CC2)c1	none
CCN(CC)CC#CC(C)(O)c1ccccc1 (stereo not drawn)	none
Fc1cccc(F)c1CN1CCN(C/C=C/c2ccccc2)CC1	none
CN1CCCN(Cc2cccc(Br)c2)CC1	none
CC(C)(C)c1ccc(C(=O)Nc2ccc(C(=O)O)cc2)o1	none
O=C(C1CCN(CC2CCCCC2)CC1)N1CCN(c2ccccc2F)CC1	Chlamy TAG active
O=C(Nc1ccccc1F)c1ccc(Br)cc1	none
COc1ccc(C(=O)N2CCN(C3CCC(c4ccccc4)CC3)CC2)cc1OC (stereo not drawn)	none
CC(NC(=O)c1ccccc1Br)C1CC2CCC1C2 (stereo not drawn)	none
CC(C)(C)c1ccc(Cn2c(S(=O)(=O)O)nc3ccccc32)cc1	none
CC1CCC(N2CCN(Cc3ccccc3)CC2)CC1 (stereo not drawn)	Chlamy TAG active
CC(C)NC(=O)c1ccccc1NC(=O)CN(c1ccccc1F)S(=O)(=O)c1ccccc1	none
O=C(Nc1nccs1)c1ccc2c(c1)C(=O)N(N1C(=O)c3ccccc3C1=O)C2=O	none
CCOc1ccc(NC(=O)Nc2nnc(-c3ccc(OC)c(OC)c3)s2)cc1	none
COc1ccc(C=O)cc1OCc1ccccc1	none
Cc1cccc(C(=O)NCCc2cccc(Cl)c2)c1	none
O=C(Nc1ccccc1C(=O)NCCCCO)c1ccc(Br)cc1	none
O=C(Nc1nnc(/C=C/c2ccccc2)s1)Nc1ccccc1F	none
Cc1ccc(CN2CCC(C(=O)N3CCN(c4ccccc4F)CC3)CC2)o1	Chlamy TAG active
CN1CCN(Cc2cccc(Oc3ccccc3)c2)CC1	Chlamy TAG active
C/C(=C\c1ccccc1)CN1CCN(C)CC1	Chlamy TAG active
COc1ccc(CN2CCN(C)CC2)cc1OCc1ccccc1	none
c1ccc(C2CCC(N3CCN(Cc4ccncc4)CC3)CC2)cc1 (stereo not drawn)	Chlamy TAG active
Cc1ccccc1NC1=C(N)C(=O)c2ccccc2C1=O	none
Cc1ccccc1C(=O)Nc1ccc([N+](=O)[O-])cc1	none
CCCC(=O)c1cc2c(cc1N)OCCO2	none
CCN(CC)c1ccc(NC(=O)c2ccc(OC)c(OC)c2)cc1C	none
COC(=O)Nc1ccc(S(=O)(=O)N2CCCC(C(=O)N(C)c3ccccc3)C2)cc1 (stereo not drawn)	none
c1ccc(CN2CCC(N3CCN(C4CCCC4)CC3)CC2)cc1	none
CC(C)(C)C(=O)Nc1cccc(C(=O)NN)c1	none
CCc1ccc(CN2CCCC(CO)C2)cc1 (stereo not drawn)	none
COc1ccccc1N(CC(=O)Nc1cccc([N+](=O)[O-])c1)S(=O)(=O)c1ccccc1	none
CN(CC(O)COc1ccc(Br)cc1)C1CCCCC1 (stereo not drawn)	Chlamy TAG active
Cc1ccc(C(=O)Nc2ccncc2)cc1[N+](=O)[O-]	none
CCN1CCC(N2CCN(c3ccc(Cl)cc3)CC2)CC1	Chlamy TAG active
COc1ccc(NC(=O)c2ccc([N+](=O)[O-])c(C)c2)cc1	none
Cc1cc(OCCCN2CCN(C)CC2)ccc1C(C)C	none
O=C(c1ccccc1)N1CCN(Cc2ccncc2)CC1	none
CN1CCN(CC(O)COc2ccc(Cl)cc2Cl)CC1 (stereo not drawn)	none
CCOc1ccccc1OCCCCOc1ccccc1C=O	none
CCN1CCN(C2CCCC(C)C2)CC1 (stereo not drawn)	none
O=C(Nc1ccc([N+](=O)[O-])c(NC(=O)c2ccccc2F)c1)c1ccccc1F	none
O=C1CC(c2ccccc2)C(=O)N1c1ccccc1 (stereo not drawn)	none
CCCN1CCC(N2CCN(c3ccc([N+](=O)[O-])cc3)CC2)CC1	none
C=CCNC(=O)CN(Cc1ccccc1F)S(=O)(=O)c1ccc(C)cc1	none
OC1CCN(Cc2cccc(Oc3ccccc3)c2)CC1	none
CCc1c(C)sc(NC(=O)c2cccc([N+](=O)[O-])c2C)c1C(N)=O	none
COc1cccc(NC(=O)CSc2nnc(Cc3ccccc3)n2C)c1	none
C=C(C)CN(CC)C1CCN(Cc2ccccc2)CC1	none
Cc1ccc(OCC(O)CN2CCN(c3ccccc3)CC2)c(C)c1 (stereo not drawn)	none
Cc1ccc(OCC(=O)Nc2ccc(C(=O)Nc3nccs3)cc2)cc1C	none
